The supplement of paper PMC3334620
The full ranking holds about 33,000 sequences; the median of “E-score (-0.5 to 0.5)” is about -0.035, and the highest 2% start at about 0.34. This is one part of a sample in which the highest values are shown more often than they occur.

These sequences were tested against T1, Mot3 (UniProt P54785) (assay: PBM E-score (8-mer binding enrichment) (E-score (-0.5 to 0.5)); higher = stronger / more preferred TF binding). Conditions: protein concentration: 200 nM; construct: GST-full length.
T1 sequence: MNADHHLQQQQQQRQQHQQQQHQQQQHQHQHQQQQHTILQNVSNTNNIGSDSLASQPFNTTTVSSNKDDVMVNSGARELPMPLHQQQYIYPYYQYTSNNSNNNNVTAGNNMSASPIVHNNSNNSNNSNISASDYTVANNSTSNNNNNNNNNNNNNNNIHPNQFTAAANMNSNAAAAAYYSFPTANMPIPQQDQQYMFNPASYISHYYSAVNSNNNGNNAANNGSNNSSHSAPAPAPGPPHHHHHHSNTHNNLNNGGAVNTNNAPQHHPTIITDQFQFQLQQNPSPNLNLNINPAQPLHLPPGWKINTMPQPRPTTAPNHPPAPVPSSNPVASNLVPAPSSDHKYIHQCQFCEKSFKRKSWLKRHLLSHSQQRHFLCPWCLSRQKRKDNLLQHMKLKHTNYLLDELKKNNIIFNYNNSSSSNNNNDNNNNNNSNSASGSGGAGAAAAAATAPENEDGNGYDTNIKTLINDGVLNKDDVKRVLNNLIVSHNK
Method in brief: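 Detection of bound protein used fluorescent anti-GST, with scans normalised by masliner. The proteins were GST-tagged yeast transcription factors applied at about 100-200 nM to universal all-10-mer Agilent arrays made double-stranded by primer extension. Each ungapped eight-base word, pooled with its reverse complement, was scored with an E-score from the Universal PBM Analysis Suite.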

Row | Sequence | PBM E-score
1 | CCCAGGCC | -0.191
2 | GACATGCA | 0.203
3 | GCGTCCCC | -0.362
4 | CAAGTCGA | -0.156
5 | ACAGGCGA | 0.0648
6 | CTATGCAA | 0.0284
7 | GGGAAACA | -0.036
8 | GCTGTATA | 0.145
9 | GACTGTGA | -0.0263
10 | CGGTCTAC | -0.0115
11 | GACGATCC | -0.0936
12 | CGGCCACA | -0.234
13 | CTCAGGGA | -0.251
14 | ACGCGCTG | 0.184
15 | AGCACAAG | 0.0406
16 | CTCGGCTA | -0.0141
17 | GCACAGCA | 0.144
18 | AGGAAACA | 0.391
19 | TATGCGAA | -0.0122
20 | ACCATGTG | 0.0765
21 | ATGCCTTA | 0.342
22 | CGTGTAGA | 0.414
23 | ATGTCCTA | -0.0455
24 | AGGCAATC | 0.481
25 | AGCCAAGG | -0.106

Row | Sequence | PBM E-score
26 | CCCTGTTA | 0.12
27 | CCACATGA | 0.0141
28 | CGCGTGGC | -0.155
29 | CTACCTAC | 0.188
30 | CCAGGTAA | 0.238
31 | GGGAAAAC | -0.195
32 | GAGGTAAC | -0.0204
33 | AATTACAG | 0.27
34 | ATACACGA | 0.352
35 | TTAGGGAA | 0.0178
36 | ACTTGTTC | 0.162
37 | ATGCGGCA | -0.115
38 | AGTATCCA | -0.198
39 | ATTTCCTG | 0.41
40 | GCTTGGCA | -0.105
41 | AGGTGTAA | 0.26
42 | AAATGCCC | -0.192
43 | TACACAAA | 0.369
44 | GGGAACTA | -0.0385
45 | CACGTGTC | 0.183
46 | GAAGGCAA | 0.489
47 | CACAGGTG | 0.0773
48 | GCATTTGA | 0.0576
49 | CAGGAACC | 0.46
50 | ATCAGGCC | -0.0425

Row | Sequence | PBM E-score
51 | CCGGGTCC | -0.279
52 | GGGAACAC | 0.0104
53 | AAGTTTTG | 0.167
54 | TAGTGTAA | 0.206
55 | CTGGCCCA | -0.265
56 | AAACGTGT | 0.344
57 | TCATTAGA | 0.0474
58 | GAAAGGCA | 0.469
59 | AGGATCGA | -0.0463
60 | CTTATGTA | 0.342
61 | GGGCACGA | 0.163
62 | CTACTGGA | -0.174
63 | CCAGGAGA | -0.238
64 | GTGTAAAC | 0.387
65 | AGCATGGC | 0.0473
66 | TACCTACA | 0.381
67 | ACCTTGCT | -0.0444
68 | CCCTGCGA | -0.212
69 | CGGCCGGA | -0.264
70 | GCCTGCGA | 0.35
71 | AAGTGCCC | -0.177
72 | CTTGCATC | -0.16
73 | ATTTCCTC | -0.0476
74 | GCGGGTCA | 0.0734
75 | AGCACCGG | -0.32

Row | Sequence | PBM E-score
76 | AGAGGTTA | 0.0342
77 | ACACTGGC | 0.00843
78 | CTTGCCCC | -0.209
79 | GGTGTATA | 0.0111
80 | ACACCGGA | 0.0203
81 | AGGCAAAG | 0.472
82 | GTAGGCTA | 0.226
83 | TAAATGTA | 0.346
84 | AGCCAAAT | -0.0958
85 | ATGTTAAG | 0.37
86 | AATAGCCA | -0.0713
87 | CCACAGGC | 0.194
88 | ACCTTGTA | 0.338
89 | ACGCAAGG | 0.153
90 | AAGGCATG | 0.303
91 | GTTAGGTA | 0.26
92 | ATTTCCAG | 0.0581
93 | CGTGTAAG | 0.38
94 | ATAGGCGC | 0.249
95 | GGGCATAC | -0.186
96 | AGCGAGAG | -0.117
97 | ACGGCAGG | -0.17
98 | CTGTATTC | 0.185
99 | ATTGGCAC | -0.068
100 | TGCTTCAA | 0.0489

Row | Sequence | PBM E-score
101 | ACATTAGT | 0.187
102 | ATGGCGGA | -0.302
103 | GCTAGGCC | -0.374
104 | GCCACAGA | -0.0635
105 | GTGTGTTA | 0.348
106 | CTCTAACA | 0.0488
107 | AGGTACTG | 0.258
108 | ATTGTGTA | 0.346
109 | TCTGTAAA | 0.231
110 | CACAGGTC | -0.272
111 | CTAGCGGA | -0.00619
112 | AAGGGGAA | -0.0624
113 | CGTGCCTC | 0.469
114 | GGTGTGTA | 0.335
115 | AGGTACAT | 0.367
116 | AAACAAGC | 0.0864
117 | AGGAACAG | 0.434
118 | AACCAGGT | -0.172
119 | CCGTTGAG | -0.213
120 | CCTAGGAC | -0.0674
121 | CTAAGGAC | -0.231
122 | ACCAGCCA | -0.131
123 | GTAGCCTA | 0.177
124 | CCATCTCA | -0.228
125 | GCTACAGC | -0.167

Row | Sequence | PBM E-score
126 | CGCCTAAC | 0.152
127 | GGAAGGGA | -0.292
128 | AACAGCAA | 0.0647
129 | GGTACCCA | 0.00798
130 | ATGTAACA | 0.373
131 | ATATGTAG | 0.202
132 | GTTGCCTA | 0.488
133 | ATTCCTTA | 0.211
134 | CACGCGCC | 0.181
135 | GCTGGATA | 0.0442
136 | GTGCCCCA | -0.248
137 | AGGAAAAG | 0.305
138 | AACAGGTA | 0.269
139 | CATGTAGC | 0.276
140 | ACTAGGCG | 0.168
141 | ACCATTAA | 0.0184
142 | GCTAAATA | 0.0782
143 | CCCACAGA | -0.053
144 | TCCAGGGA | -0.212
145 | AGAGCCTA | 0.177
146 | AAGGTGTG | -0.0849
147 | AGGCATAG | 0.274
148 | CGATTACG | 0.123
149 | TGGAACCA | -0.133
150 | CCAAGGAA | 0.254

Row | Sequence | PBM E-score
151 | AGCAGGCA | 0.483
152 | CCTTTACC | 0.102
153 | GATAGGAA | 0.197
154 | GTGTTAAC | 0.352
155 | AGGGTCAA | -0.0327
156 | GGTAGAGA | -0.198
157 | GGTACCTA | 0.424
158 | ATAGGTAG | 0.109
159 | CGCACGCA | -0.03
160 | TAGGCAGA | 0.136
161 | AGGCACCT | 0.491
162 | GGAGGAAC | 0.272
163 | CGGACAAC | -0.0115
164 | CGGCACCA | -0.159
165 | AGGAACAC | 0.404
166 | CAAGTCGG | -0.254
167 | CCCGTGTA | 0.376
168 | ACTTTTCC | 0.0601
169 | GGTAGGAA | 0.313
170 | GCGTGTAA | 0.431
171 | TCGTGTAA | 0.411
172 | GGACCGCC | -0.212
173 | GCCCGATA | -0.181
